Measurements reported in PubChem BioAssay (NCATS).
A number with no mark means an inactive call. Calls of active or inactive are those of the source. The call rests on the fitted dose curve; in most records, active means well fitted activation curve with a large enough effect; inconclusive means small, poorly fitted or top-dose-only effect; inactive means no such curve, though single readings can be large or run the other way.

Biological target: Parathyroid hormone/parathyroid hormone-related peptide receptor (Homo sapiens) (UniProt Q03431)
Experiment: qHTS for PTHR1 Agonists: Optimization Screen against the NCGC LOPAC library (AID 1347079); on activation: 0% is about no effect
Details: HEK293 GP2 PTHR1 GloSensor cAMP luminescence, 1 h; series mostly up to 57.1 µM; activation: at the top concentration
Excerpt: The goal of the proposed studies is to discover new compounds that act as potent agonists on the parathyroid hormone receptor type-1 (PTHR1). The PTHR1 plays critical roles in maintaining blood calcium and phosphate levels, as well as in controlling bone remodeling. PTHR1 agonists could thus be useful for treating diseases such as hypoparathyroidism and osteoporosis. In the former disease, an agonist drug would help maintain normal blood calcium and phosphate levels under conditions of parathyroid hormone deficiency. In the latter disease, an agonist drug would stimulate new bone formation and thus reduce the risk of fracture, under conditions of bone fragility, as occurs in aging. We performed an optimization assay of the quantitative high-throughput screening (qHTS) for the parathyroid hormone receptor type-1 (PTHR1) against the NCGC LOPAC library collection of […] compounds using a unique HEK-293-derived cell line (GP2) that expresses the PTHR1 and a GloSensor cAMP reporter construct. Increase in signal (activation / agonist) is the desired outcome for compounds of interest. NIH Chemical Genomics Center [NCGC] NIH Molecular Libraries Probe Production Centers Network [MLPCN] MLPCN Grant: P01 DK011794 Assay Submitter (PI): Thomas Gardella PhD, Massachusetts General Hospital
Reagents / Controls: M-PTH (1-15) peptide hormone fragments was provided by the assay provider and was used as a control. Column 1 was treated with M-PTH titration (1:2 dilution) beginning with a final concentration of 10uM. Column 2 was treated with M-PTH final concentration of 10uM. Columns 3 and 4 were treated with DMSO only to assess background and noise signal. Assay Steps: Four microLiter of cells suspension was dispensed in a 1536-well assay plate at a final density of 3000 cells/well. The plates were incubated overnight, after which 4uL of 0.5mM of BloTium Luciferin plus 0.5mM IBMX was added. Next, the plate was incubated at 37C for 1hr before 23nL of compound (at various final concentrations from 40uM to 0.32uM) and control were added using a 1536-well array Kalypsys pin-tool. The treated plates were again incubated at 37C for another hour. Luminescence signal was obtained using the PerkinElmer ViewLux plate reader after 15min or room temperature incubation.
Potency means the concentration at half of the fitted maximal effect.

Chain of Parathyroid hormone/parathyroid hormone-related peptide receptor (Homo sapiens) (Q03431 whole entry, looked up): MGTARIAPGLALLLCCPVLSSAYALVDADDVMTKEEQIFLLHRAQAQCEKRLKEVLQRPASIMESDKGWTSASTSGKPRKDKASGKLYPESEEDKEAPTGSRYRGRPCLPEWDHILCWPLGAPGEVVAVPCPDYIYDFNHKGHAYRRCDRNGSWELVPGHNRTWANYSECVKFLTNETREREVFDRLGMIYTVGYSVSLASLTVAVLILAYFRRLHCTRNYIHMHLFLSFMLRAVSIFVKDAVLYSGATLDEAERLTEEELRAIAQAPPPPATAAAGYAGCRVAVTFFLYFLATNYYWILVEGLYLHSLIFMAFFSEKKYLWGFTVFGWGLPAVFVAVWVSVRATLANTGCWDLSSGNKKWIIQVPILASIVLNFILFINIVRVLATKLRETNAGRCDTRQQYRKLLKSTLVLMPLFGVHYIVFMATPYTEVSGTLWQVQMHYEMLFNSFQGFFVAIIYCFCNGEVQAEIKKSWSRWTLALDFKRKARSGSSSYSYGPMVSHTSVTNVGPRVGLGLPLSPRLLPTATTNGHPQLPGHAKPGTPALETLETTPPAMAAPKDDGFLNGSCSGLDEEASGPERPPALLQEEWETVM

SMILES | activation [%] | Potency
C#CC(N)CCC(=O)O (stereo not given) | -35.6 | 
Cc1cccc(C)c1OCC(N)C(C)C (stereo not given) | -34.3 | 
COc1ccc(NC(=O)c2ccc(-c3ccc(-c4noc(C)n4)cc3C)cc2)cc1N1CCN(C)CC1 | 8.2 | 
Nc1ncnc2c1ncn2C1CCCO1 (stereo not given) | 43.4 | 
OCC1NCC(O)C(O)C1O (stereo not given) | -2.22 | 
CN1CCc2cc(Cl)c(O)cc2[C@@H](c2ccccc2)C1 | -3.58 | 
CC(N)(C(=O)O)c1ccc(C(=O)O)cc1 (stereo not given) | -10.9 | 
COc1ccc2c(c1)c(CC(=O)O)c(C)n2C(=O)c1ccccc1 | 7.89 | 
CCSC(=N)N | 29.6 | 
Cc1nc2c(OCc3ccccc3)cccn2c1CC#N | -36 | 
CN(C)CCC(c1ccc(Br)cc1)c1ccccn1 (stereo not given) | -8.9 | 
Brc1c(Br)c(Br)c2[nH]cnc2c1Br | 6.59 | 
C=CCn1c(=O)c2c(nc(-c3ccc(S(=O)(=O)O)cc3)n2C)n(C)c1=O | 23.8 | 
C=CC1(C)CC(=O)C2(O)C(C)(O1)C(OC(C)=O)C(O)C1C(C)(C)CCC(O)C12C (stereo not given) |  | 21.2 µM (active)
COc1ccccc1N1CCN(CCCNc2c(C)c(=O)n(C)c(=O)n2C)CC1 | 19.6 | 
O=c1cc(O)cc(/C=C/c2ccc(O)c(O)c2)o1 | 15.1 | 
CCCCCCCCCCCCCCCCCCOC[C@H](COP(=O)([O-])OCC[N+](C)(C)C)OC | 16.5 | 
CC(C)Cn1c(=O)n(C)c(=O)c2[nH]cnc21 |  | 4.23 µM (active)
CCCn1c(=O)c2[nH]c(C3CCCC3)nc2n(CCC)c1=O | 6.98 | 
COc1ccc2c(c1)c(CC(=O)O)c(C)n2Cc1ccc(Cl)cc1 | 31.8 | 

SMILES | activation [%] | Potency
[N-]=[N+]=Nc1ccc(C(=O)CSC[C@H](NC(=O)CC[C@H](N)C(=O)O)C(=O)NCC(=O)O)cc1 | -5.1 | 
COc1ccccc1N1CCN(CCCCNC(=O)c2ccc3ccccc3c2)CC1 | 22.7 | 
NCCCCN | -0.48 | 
O=C(O)CCC(=O)N1CCCC1C(=O)O (stereo not given) | -7.89 | 
COc1cc(N)c(Cl)cc1C(=O)OCCN1CCCCC1 | -22.4 | 
O=S(=O)(c1cccc2c(Cl)cccc12)N1CCCNCC1 | 6.11 | 
CNCCNS(=O)(=O)c1cccc2cnccc12 | -23.6 | 
CC(C)C[C@H](NC(=O)C1OC1C(=O)O)C(=O)NCCCCN=C(N)N (stereo not given in full) | 17.4 | 
CCCCCCCCCCCCCCC[C@H](O)[C@H](N)CO | -12.7 | 
O[Si](CCCN1CCCCC1)(c1ccc(F)cc1)C1CCCCC1 (stereo not given) | -20 | 
NCCC1CCCC(CCN)N1 (stereo not given) | -39.1 | 
CCCCCCCCCCC(C)(C)C(=O)Nc1c(OC)cc(OC)cc1OC | -9.29 | 
c1ccc(CN2CCC3(CCCc4ccccc43)CC2)cc1 | 28 | 
N[C@H]1CONC1=O | -3.31 | 
Cc1ccc2c(c1)C(N1CCN(C)CC1)=Nc1cccnc1N2 | 26.5 | 
NC(=O)c1cc[n+](CC2=C(C(=O)O)N3C(=O)[C@@H](NC(=O)[C@@H](c4ccccc4)S(=O)(=O)[O-])[C@H]3SC2)cc1 | 10.9 | 
C=C(C)C1CC=C(C(=O)O)CC1 (stereo not given) | -28 | 
C=CCN1CCc2c(cc(O)c(O)c2Br)[C@@H](c2ccccc2)C1 | -20.6 | 
N[C@H](C(=O)O)[C@H]1C[C@@H]1C(=O)O | -13.6 | 
CN1CCC2(CCN3CCc4c(oc5ccccc45)C3C2)N(C)C1=O (stereo not given) | -23.6 | 
